Test results: PubChem BioAssay (Tox21)
Unmarked numbers belong to inactive results. A call without a number means that no potency is given here. The source made the active and inactive calls. Calls follow the shape of the full dose curve.

Experiment: G protein-coupled receptor (GPCR) small molecule agonists, calcium flux assay: HEK293 wild type cell line counter screen (AID 1920065)
Settings: HEK293 WT calcium flux, fluorescence, agonist mode; series mostly up to 57.6 µM; activation: at the top concentration
Excerpt: U.S. Tox21 Program National Center for Advancing Translational Sciences [NCATS] Division of Preclinical Innovation [DPI] U.S. Environmental Protection Agency [EPA] National Institutes of Environmental Health Sciences [NIEHS] National Toxicology Program [NTP] U.S. Food and Drug Administration [FDA] Assay overview: The increased intracellular calcium release that occurred upon G protein-coupled receptor (GPCR) activation led to the frequent use of calcium flux assays to detect GPCR activation. For the purpose of studying and screening compounds that may activate GPCR, receptor-overexpressing models were typically generated using Hek293 wild-type (WT) cells. In order to eliminate the compounds that may have induced calcium release for non-specific activation, a counter-assay utilizing calcium flux on Hek293 WT cells was performed. The data were formulated in order to serve as a control for any calcium flux detection utilizing Hek293 cells with either GPCR overexpression or gene modification. The procurement of Hek293 WT cells from ATCC. Fluorescence intensity can be utilized to determine the activation of the compound in a calcium flux assay. As a counter control, this cell line was utilized to screen the Tox21 10K compound library.
Assay Protocol Summary: Hek293 cells were dispensed at 1500cells/4uL/well in 1536-well black wall/clear bottom plates using a multidrop dispenser. After the assay plates were incubated at a 37 C/5% CO2 incubator for 18 hours, 4 uL of Calcium Dye Solution was added to each well. The plates were incubated at 37 C for 1 hour. For agonist mode, 23 nL of compounds dissolved in DMSO, positive control (ATP) or DMSO only was transferred to the assay plate by a pin tool station. The fluorescence intensity in the plates was measured using FDSS 7000EX kinetic plate reader with a filter set of Ex/Em=480/540 for 3 min at 1 sec intervals. Each test compound was measured at 15 concentrations and in triplicates.

| SMILES | activation | Potency |
| --- | --- | --- |
| CCc1cc(C)cc(CC)c1-c1c(OC(=O)C(C)(C)C)n2n(c1=O)CCOCC2 | 0.133% | – |
| CCCC[N+]1(C)CCCC1 | – | inactive |
| [CH3][Sn]([CH3])([Cl])[Cl] | – | inactive |
| COc1c(C(C)(C)C)cc([N+](=O)[O-])c(C)c1[N+](=O)[O-] | 0.116% | – |
| CNCC(O)c1ccc(O)cc1 (stereo not given) | – | inactive |
| C[CH2][Hg][S]c1ccccc1C(=O)O | – | inactive |
| CC(=[OH+])/C=C(/C)[O-].CC(=[OH+])/C=C(\C)[O-].CC(=[OH+])/C=C(\C)[O-].[Al] | -1.61% | – |
| CCCCCCCC[N+](C)(CCCCCCCC)CCCCCCCC | – | inactive |
| C[N+](C)(C)CC(=O)O | – | inactive |
| CC[N+](CC)(CC)CC | – | inactive |
| CSc1nc(NC(C)C)nc(NC(C)C)n1 | – | inactive |
| C[Si](Cn1cncn1)(c1ccc(F)cc1)c1ccc(F)cc1 | – | inactive |
| CCOc1cc(C=O)ccc1O | – | inactive |
| COC(=O)Cc1ccccc1 | -1.01% | – |
| Cc1cc(-c2ccc(N)c(C)c2)ccc1N | – | inactive |
| COc1nc(C)nc(NC(=O)NS(=O)(=O)c2ccccc2Cl)n1 | 0.637% | – |
| O=c1nc(O)n(Cl)c(=O)n1Cl | – | inactive |
| O=C(O)C(Cl)Cl | – | inactive |
| CCCCCCCCCBr | 0.0255% | – |
| COc1ccc(C(O)(c2cncnc2)C2CC2)cc1 (stereo not given) | -0.863% | – |

| SMILES | activation | Potency |
| --- | --- | --- |
| CCC(=O)c1ccccc1 | 0.213% | – |
| Nc1ccc(Cl)c(Cl)c1 | – | inactive |
| Cc1nn(-c2cc(NS(C)(=O)=O)c(Cl)cc2Cl)c(=O)n1C(F)F | 0.0461% | – |
| NC(=O)CF | 0.171% | – |
| Oc1ccc(Cl)cc1 | – | inactive |
| CCC(C)(C#N)N=NC(C)(C#N)CC (stereo not given) | 1.72% | – |
| CC(C(=O)c1ccccc1)N(C)C (stereo not given) | -0.589% [at 26.5 µM] | – |
| Nc1cnn(-c2ccccc2)c(=O)c1Cl | -1.18% | – |
| Nc1ccc(-c2ccc(N)c(Cl)c2)cc1Cl | – | inactive |
| ClC(Cl)c1ccccc1 | – | inactive |
| O=c1oc2ccccc2c(O)c1C(CC(O)c1ccc(-c2ccc(Br)cc2)cc1)c1ccccc1 (stereo not given) | – | inactive |
| Nc1ccccc1C(=O)OCCc1ccccc1 | – | inactive |
| CCNc1nc(NC(C)C)nc(SC)n1 | – | inactive |
| COC(=O)C(Cl)C(=O)OC | 0.0538% [at 26.5 µM] | – |
| CCCCOCCOP(=O)(OCCOCCCC)OCCOCCCC | – | inactive |
| C[C@]12CCC(=O)C=C1CC[C@@H]1[C@@H]2CC[C@@]2(C)[C@H]1CC[C@]2(C)O | – | inactive |
| CC(C)OC(=S)S | -0.111% | – |
| CC(C)(C)C(=O)Cl | 0.55% | – |
| C#C[C@]1(O)CC[C@H]2[C@@H]3CCC4=CC(=O)CC[C@]4(C)[C@H]3CC[C@@]21C | – | inactive |
| CCCCC1C(=O)NC(=O)N(C2CCCCC2)C1=O (stereo not given) | 0.031% [at 26.5 µM] | – |
